# Source: PubChem BioAssay AID651815 (National Center for Advancing Translational Sciences (NCATS), 2012)
# The campaign covered roughly 2,100 compounds. About 1,100 (52%) were called active. Another 29% or so got no clear call; they are omitted. Calls follow the shape of the dose curve; as a rule, active = well fitted inhibition curve with a large enough effect; inconclusive = small, poorly fitted or top-dose-only effect; inactive = no such curve, though single readings can be large or run the other way. The set was probably picked from earlier hits. The list shows a part of the results.
# Biological target: DNA dC->dU-editing enzyme APOBEC-3F (Homo sapiens) (UniProt Q8IUX4)
# Sequence (Q8IUX4 whole entry, looked up): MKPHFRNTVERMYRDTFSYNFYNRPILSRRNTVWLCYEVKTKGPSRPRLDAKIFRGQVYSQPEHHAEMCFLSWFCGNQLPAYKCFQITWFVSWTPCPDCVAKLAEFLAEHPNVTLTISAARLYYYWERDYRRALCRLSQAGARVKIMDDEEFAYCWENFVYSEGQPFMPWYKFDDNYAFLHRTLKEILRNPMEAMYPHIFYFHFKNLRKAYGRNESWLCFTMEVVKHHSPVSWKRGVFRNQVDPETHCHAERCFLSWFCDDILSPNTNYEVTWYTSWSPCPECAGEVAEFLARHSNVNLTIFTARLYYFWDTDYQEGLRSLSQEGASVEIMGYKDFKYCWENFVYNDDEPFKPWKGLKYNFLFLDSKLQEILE
# Test: qHTS for inhibitors of Vif-A3F interactions: Cherry picks counterscreen; also: nearly all actives have a fitted effect of over 65% in size
# Conditions: HeLa A3F-eYFP/Vif cells, eYFP fluorescence, 24 h; series mostly up to 46.1 µM; activity, negative = inhibitor: at the top concentration
# How it was run: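 HeLa cells stably expressing A3F-eYFP and Vif, cultured overnight, then treated 24 h at 37 degrees C with compounds at several concentrations; yellow fluorescence (488 nm Ex/500-530 nm Em) imaged on Acumen; MG132 positive control.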
# % is scaled to controls: 0 for no effect and ±100 for the full control effect; potency is read from the fitted curve at half-maximal effect.
SMILES,"activity, negative = inhibitor",Potency
Fc1cccc(F)c1/C=N/NC(=S)Nc1cccnc1,4.36% (inactive),
COc1cccc(C2=CC(c3cccs3)n3nnnc3N2)c1 (stereo not given),,5.59 µM (active)
CCCCn1c(N)c(N(CCC(C)C)C(=O)c2ccc([N+](=O)[O-])o2)c(=O)[nH]c1=O,-13.3% (inactive),
COc1cc(OC)cc(C(=O)Nc2ccc(N3CCN(C(=O)c4cccs4)CC3)cc2)c1,,7.9 µM (active)
COc1ccc(NC(=O)C2Cc3c(-c4cccc(C(C)=O)c4)ccnc3O2)cn1 (stereo not given),,3.14 µM (active)
O=C(COC(=O)c1ccc(NS(=O)(=O)c2cccs2)cc1O)NCc1ccccc1,,4.44 µM (active)
CC(C)(C)NC(=S)N/N=C\c1ccc(-c2ccc([N+](=O)[O-])cc2)o1,,18.4 µM (active)
O=C1NC(=Nc2ccc(O)cc2)S/C1=C/c1ccco1,,12.5 µM (active)
CC(=O)c1sc(N/N=C\c2c(O)ccc3ccccc23)nc1C,,14 µM (active)
CCC(=O)OCc1cnc(C)c2oc(=O)c(C(=O)Nc3ccccc3C(F)(F)F)cc12,-17.4% (inactive),
COc1cc(/C=C2\C(=N)N3N=C(S(C)(=O)=O)SC3=NC2=O)ccc1OC(=O)c1ccco1,29.8% (inactive),
COc1ccc2nc3sc(C(=O)Nc4cc(Cl)c(OC)cc4OC)cc3cc2c1,,4.11 µM (active)
O=S(=O)(Nc1ccc(C(O)(C(F)(F)F)C(F)(F)F)cc1)c1ccc(Cl)c2nonc12,-13.6% [at 36.9 µM] (inactive),
COc1ccccc1N1N=C(c2ccc([N+](=O)[O-])cc2)CC1c1ccccc1 (stereo not given),,1.12 µM (active)
COc1ccc(/C=N/NC(=O)c2[nH]nc3c2CCc2ccccc2-3)cc1OC,,4.98 µM (active)
COc1ccccc1/C=N/NC(=S)Nc1cccnc1,-15.7% (inactive),
COc1ccc(NC(=O)c2cc(-c3ccccc3OC)on2)cc1,,6.27 µM (active)
CN(C)CCNc1ccc2ncn3c4ccc(O)cc4c(=O)c1c23,,20.6 µM (active)
COC(=O)c1sccc1NC(=S)Nc1cc(C)cc(C)c1,7.32% (inactive),
COc1ccc(C(=O)c2sc3nc4c(c(C(F)(F)F)c3c2N)CN(C(C)=O)CC4)cc1OC,,23.1 µM (active)
CCOC(=O)CSC1=C(C#N)C(c2ccc(C)s2)CC(=O)N1 (stereo not given),,1.98 µM (active)
Oc1cccc(Nc2nc(O)c(/C=C3\C=Nc4ccccc43)s2)c1,,20.6 µM (active)
Cc1cccc2cc3c(N)c(C(=O)N4CCOCC4)sc3nc12,,16.4 µM (active)
COc1ccc(C)cc1Nc1c2c(nc3ccccc13)CCC2,,1.98 µM (active)

SMILES,"activity, negative = inhibitor",Potency
O=C(Oc1ccc(Cl)c2cccnc12)c1ccco1,-0.697% [at 36.9 µM] (inactive),
COc1cccc(-c2ccc3c(N)c(C(=O)c4ccc(Br)cc4)sc3n2)c1,,23.1 µM (active)
CC(=O)Nc1cccc(-c2ccnc3c2CC(C)(C(=O)NCc2ccccc2)O3)c1 (stereo not given),,2.8 µM (active)
Nc1c(C(=O)N/N=C/c2ccc(F)cc2)oc2nc(-c3ccccc3)cc(-c3ccco3)c12,,14 µM (active)
C=CCSc1nc2sc3c(c2c(=O)n1CC)CCC3,-15.9% (inactive),
Cc1nnc(NC(=O)CSc2nc(C(C)C)nc3ccccc23)s1,,8.86 µM (active)
Cc1ccc(NC(=O)C2CCN(S(=O)(=O)c3ccc(Cl)c(C(F)(F)F)c3)CC2)nc1,0.17% [at 36.9 µM] (inactive),
COc1ccc(OC)c(NC(=O)Cn2cnc3onc(-c4ccc(Cl)cc4)c3c2=O)c1,-16.2% (inactive),
CCC(C)[C@H](NC(=O)N1CC(=O)Nc2ccccc21)C(=O)Nc1ccccc1C (stereo not given in full),,15.8 µM (active)
COc1ccc2c(n1)Sc1nc3ccccc3nc1N2,,3.26 µM (active)
N#C/C(=C/c1ccc(N2CCCCCC2)o1)c1ccc(Cl)cc1,,3.66 µM (active)
COc1cccc2nccc(/C=C/c3ccc(N(C)C)cc3)c12,,20.6 µM (active)
CCCC1=Nc2cc(C(=O)NCc3ccco3)ccc2Sc2ccccc21,,1.98 µM (active)
O=C(NCc1cc(C(F)(F)F)ccc1Cl)c1cccc2c1C(=O)c1ccc(N3CCOCC3)cc1S2(=O)=O,,18.4 µM (active)
Cc1cc([N+](=O)[O-])ccc1-c1ccc(/C=N/NC(=O)c2ccc(Br)o2)o1,,20.6 µM (active)
CCNc1cc(N2CCN(C3CCCCC3)CC2)c2noc3c2c1C(=O)c1ccccc1-3,,13 µM (active)
CN(C)c1ccc(/C=C/c2ccnc3c(Cl)cccc23)cc1,,9.2 µM (active)
O=[N+]([O-])c1ccc(/C=C/C2=NN(c3ccccc3)C(c3ccco3)C2)o1 (stereo not given),,5.17 µM (active)
CC(=O)Nc1ccc2c(c1)Cc1ccc(Cl)cc1-2,-0.691% (inactive),
COc1ccc(NC(=O)C2(C)Cc3c(-c4cccc(NC(C)=O)c4)ccnc3O2)cn1 (stereo not given),,7.04 µM (active)
CC[n+]1c(/C=C/Nc2ccccc2)oc2ccccc21,,18.4 µM (active)
COc1cc(/C=C2/SC(=Nc3ccc(O)cc3)NC2=O)ccc1O,,13 µM (active)
CCCN1CCC(=NNc2ccc(S(=O)(=O)N3CCOCC3)cc2[N+](=O)[O-])CC1,,3.96 µM (active)
O=S(=O)(Nc1nc2ccccc2nc1N1CCc2ccccc2C1)c1ccc(Br)cc1,,23.1 µM (active)

SMILES,"activity, negative = inhibitor",Potency
COc1ccc2c(c1)/C(=C/c1cc(OC)c(OC)c(OC)c1)C(=O)N2,,2.23 µM (active)
Cc1ccc(NC(=O)Cc2ccc(-n3cccc3)cc2)c(C)c1,7.57% (inactive),
N=C1/C(=C\c2coc3ccccc3c2=O)C(=O)N=C2SC(c3ccncc3)=NN12,,20.6 µM (active)
CCN(CC)c1ccc(/C=C/c2cc(-c3ccccc3)c3ccccc3n2)cc1,,7.04 µM (active)
CCn1c(CNC(=O)c2cc(OC)c(OC)c(OC)c2)cc2cc(C)ccc21,13.7% (inactive),
CCc1ccc(-c2cc(C(F)(F)F)n3nc(C(=O)Nc4cnn(Cc5ccc(C)cc5)c4)cc3n2)s1,,16.4 µM (active)
CC[n+]1c(/C=C/N(C)c2ccccc2)oc2ccc(F)cc21,,17.7 µM (active)
CCS(=O)(=O)C1=NN2C(=N)/C(=C\c3ccc(SCc4ccco4)o3)C(=O)N=C2S1,11.1% (inactive),
CNC(=S)N/N=C(\C)c1ccc(Cl)s1,3.84% (inactive),
Cn1c(=O)[nH]c(=O)c2c1nc(Br)n2Cc1cccc(Br)c1,,9.94 µM (active)
CN(C)c1ccc(/C=C/c2ccncc2)cc1,,9.2 µM (active)
Cc1cc(C)cc(NC(=O)/C=C/c2ccc([N+](=O)[O-])s2)c1,,16.4 µM (active)
Cc1cc(/C=C2\SC(=Nc3ccccc3)NC2=O)c(C)n1-c1ccc(S(N)(=O)=O)cc1,,1.98 µM (active)
C=C(/C=C/c1ccc(N(C)C)cc1)c1nc2ccccc2s1,,18.4 µM (active)
CCOC(=O)c1[nH]c(C)c(C(=O)Nc2cc(OC)ccc2OC)c1C,,1.77 µM (active)
CCOc1ccc2nc(NC(=O)c3nc(SC(C)C)ncc3Cl)sc2c1,,11.6 µM (active)
COc1cccc(N2CC(O)=C(c3nc4ccccc4s3)C2=N)c1,,7.9 µM (active)
CC(C)n1cnc2c(NCc3ccccc3)cc(N[C@H](C)CO)cc21,,14 µM (active)
O=C(NCC1CCCO1)c1nn2c(C(F)(F)F)cc(-c3cc(Br)cs3)nc2c1Br (stereo not given),,11.6 µM (active)
Cc1ccccc1NC(=O)c1ccc2c(c1)c(C)c(C)n2Cc1ccccc1,,6.51 µM (active)
O=c1oc2c3c4c(cc2c(C(F)(F)F)c1CCN1CCOCC1)CCCN4CCC3,,3.66 µM (active)
CCOc1cc(/C=C(\C#N)c2nc(-c3cccs3)c(NC(C)=O)s2)ccc1O,39.2% (inactive),
COc1ccccc1-c1nnc2sc(-c3cc4ccccc4o3)nn12,,5.59 µM (active)
COc1ccc(C)cc1NCc1cc(=O)oc2cc(-c3ccccc3)c(O)cc12,-25.1% [at 36.9 µM] (inactive),

SMILES,"activity, negative = inhibitor",Potency
Cc1ccc(NC(=O)C(=Cc2ccc(C(=O)O)cc2)C(=O)Nc2ccc(C)cc2C)c(C)c1,,3.53 µM (active)
N#C/C=C/N1CCN(C(=O)c2ccco2)CC1,15% [at 36.9 µM] (inactive),
Cn1cc(/C=C2\SC(=O)N(c3ccccc3)C2=O)c2ccccc21,,16.4 µM (active)
CN(C)c1ccc(/C=C2\C(=N)N3N=C(CC(=O)N4CCCCC4)SC3=NC2=O)cc1,,3.26 µM (active)
CCOc1ccc(S(=O)(=O)NCc2ccccn2)cc1NC(=O)c1ccccc1,,3.14 µM (active)
O=C1COc2ccc(C(=O)CSc3nc4ccccc4c(=O)n3-c3ccc(Cl)c(Cl)c3)cc2N1,,23.1 µM (active)
C[n+]1cc(C(=O)N2CCCCC2)ccc1/C=C/c1c[nH]c2ccccc12,,11.2 µM (active)
COc1cnc(-c2ccccn2)nc1Oc1ccc(F)cc1F,-2.85% (inactive),
O=C(c1[nH]c(C(F)(F)F)nc1-c1ccccc1)N1CCN(c2ccccc2)CC1,,2.23 µM (active)
CCOC(=O)c1c(CN(CC)CC)n(-c2ccccc2)c2ccc(O)cc12,-1.16% [at 36.9 µM] (inactive),
O=C(/C=C/c1ccco1)NC(=S)Nc1cccc(-c2nc3ccccc3o2)c1,,4.98 µM (active)
C=CCn1c(O)c(N=NC(=O)CNC(=O)c2ccco2)c2ccccc21,,11.2 µM (active)
CN(C)c1ccc(C=C2SC(=S)N(Cc3ccco3)C2=O)cc1,,3.96 µM (active)
CC[n+]1c(/C=C/Nc2ccccc2)oc2ccc(OC)cc21,,16.4 µM (active)
O=C(Nc1ncc(Cc2ccc(SC(F)F)cc2)s1)c1ccccc1,,2.23 µM (active)
COc1ccc(-n2cc3c(-c4cccc(Br)c4)nnc(C)c3n2)cc1,-21.6% (inactive),
Cc1c(N2C(=O)/C(=C/c3ccc(N(C)C)cc3)N(C)C2=S)c(=O)n(-c2ccccc2)n1C,,20.6 µM (active)
CCN1/C(=C/c2cccc[n+]2C)Sc2ccc(OC)cc21,,20.6 µM (active)
COc1ccc(NC(=O)c2c(Cl)n(C)c3ccccc23)cc1,,14 µM (active)
O=C(Cn1c(=O)n(Cc2ccco2)c(=O)c2sc3ccccc3c21)Nc1ccccc1C(F)(F)F,,23.1 µM (active)
NC(=S)N/N=C/c1ccccc1OC(=O)/C=C/c1ccccc1,6.59% (inactive),
Nc1c(C(=O)N/N=C/c2ccccc2Cl)oc2nc(-c3ccccc3)cc(-c3ccco3)c12,,10.3 µM (active)
O=c1[nH]c(-c2cccnc2)nc2sc(-c3ccccc3)cc12,,4.44 µM (active)
